Experimental data taken from PubChem BioAssay (EPA / NIEHS).
“And” between values parts separate entries of the source, which are not always exact repeats. Equal entries are not always repeated. Records with an inconclusive call do not appear. A structure can be active in one record and inactive in another. The source made the active and inactive calls. Rule for the calls, unless noted: active = hit-call score of the fitted dose curve at least 0.9, where 1 is the maximum; inactive = score below 0.9.

Key:
[1] = read-out: Nuclear factor erythroid 2-related factor 2 (Homo sapiens) (UniProt Q16236); assay: LTEA_HepaRG_NFE2L2: Life Technologies and Expression Analysis (LTEA) Assay for Nuclear factor erythroid 2-related factor 2 (NFE2L2) Transcription Factor using HepaRG (AID 2283527); details: mRNA level, 48 h; actives raise or lower the signal
Method in brief: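 Human liver HepaRG line treated in duplicate for 48 h with an eight-point series topping at 100 uM. Gene expression of NFE2L2 by qRT-PCR, bidirectionally fitted against the vehicle control.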

[2] = read-out: succinate dehydrogenase complex iron sulfur subunit B (SDHB), SDHB (gene 6390); assay: LTEA_HepaRG_SDHB: Life Technologies and Expression Analysis (LTEA) Assay for succinate dehydrogenase complex iron sulfur subunit B (SDHB) using HepaRG (AID 2283528); details: mRNA level, 48 h; actives raise or lower the signal
Method in brief: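 A human HepaRG culture in serum-free induction medium received test chemicals for 48 h over an eight-point range capped at 100 uM. SDHB expression change was quantified by qRT-PCR.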

[3] = read-out: Signal transducer and activator of transcription 3 (Homo sapiens) (UniProt P40763); assay: LTEA_HepaRG_STAT3: Life Technologies and Expression Analysis (LTEA) Assay for Signal transducer and activator of transcription (STAT3) using HepaRG (AID 2283529); details: mRNA level, 48 h; actives raise or lower the signal
Method in brief: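 In this transcriptional endpoint, HepaRG cultures receive test chemicals at up to 100 uM for 48 h, tested in duplicate. STAT3 mRNA is normalized to ACTB, GAPDH and POLR2A.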

[4] = read-out: sulfotransferase 2A1 (SULT2A1), SULT2A1 (gene 6822); assay: LTEA_HepaRG_SULT2A1: Life Technologies and Expression Analysis (LTEA) Assay for sulfotransferase 2A1 (SULT2A1) using HepaRG (AID 2283531); details: mRNA level, 48 h; actives raise or lower the signal
Method in brief: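 Transcript levels of SULT2A1, quantified by qRT-PCR and normalized to three housekeeping genes, serve as the readout. Human HepaRG cultures receive test chemicals for 48 h at up to 100 uM in half-log steps, with 0.5% DMSO vehicle.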

[5] = read-out: Transforming Growth Factor (TGFA), TGFA (gene 7039); assay: LTEA_HepaRG_TGFA: Life Technologies and Expression Analysis (LTEA) Assay for Transforming Growth Factor (TGFA) using HepaRG (AID 2283532); details: mRNA level, 48 h; actives raise or lower the signal
Method in brief: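 Gene expression of TGFA was quantified by qRT-PCR after human HepaRG cells were treated for 48 h with test chemicals (eight concentrations, highest 100 uM, 0.5% DMSO). Activity in either direction was fitted relative to DMSO.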

[6] = read-out: Transforming Growth Factor (TGFB1), TGFB1 (gene 7040); assay: LTEA_HepaRG_TGFB1: Life Technologies and Expression Analysis (LTEA) Assay for Transforming Growth Factor (TGFB1) Transporter using HepaRG (AID 2283533); details: mRNA level, 48 h; actives raise or lower the signal
Method in brief: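 HepaRG, 48 h post-plating, switched to serum-free induction medium; chemicals 100 uM top, half-log, 8 pts, 0.5% DMSO, dup; 48 h exposure; RNA → Fluidigm TaqMan qRT-PCR; norm ACTB/GAPDH/POLR2A; bidirectional fit vs DMSO.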

TIMP1, TIMP1 (gene 7076) = assay: LTEA_HepaRG_TIMP1: Life Technologies and Expression Analysis (LTEA) Assay for TIMP1 using HepaRG (AID 2283534); details: mRNA level, 48 h; actives raise or lower the signal
Method in brief: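 Readout is TIMP1 mRNA level measured by qRT-PCR and normalized to three housekeeping genes. Human HepaRG cells were treated for 48 h in duplicate at eight concentrations up to 100 uM (0.5% DMSO); gain or loss fitted against DMSO.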

[7] = read-out: Tumor necrosis factor receptor 1 (TNFRSF1A), TNFRSF1A (gene 7132); assay: LTEA_HepaRG_TNFRSF1A: Life Technologies and Expression Analysis (LTEA) Assay for Tumor necrosis factor receptor 1 (TNFRSF1A) using HepaRG (AID 2283535); details: mRNA level, 48 h; actives raise or lower the signal
Method in brief: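 Read-out is TNFRSF1A transcript level by TaqMan qRT-PCR, normalized to three housekeeping genes, scored as gain or loss of signal versus 0.5% DMSO. Human HepaRG cells received test chemicals for 48 h at up to 100 uM (half-log series).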

[8] = read-out: Thyroid Hormone Responsive (THRSP), THRSP (gene 7069); assay: LTEA_HepaRG_THRSP: Life Technologies and Expression Analysis (LTEA) Assay for Thyroid Hormone Responsive (THRSP) using HepaRG (AID 2283536); details: mRNA level, 48 h; actives raise or lower the signal
Method in brief: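 Cell model: human HepaRG, approx. 100,000 cells/well, 0.5% DMSO vehicle. Exposure lasts 48 h; phenobarbital 1 mM serves as induction positive control. Gene expression is measured by qRT-PCR against three endogenous control genes.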

[9] = read-out: Cellular tumor antigen p53 (Homo sapiens) (UniProt P04637); assay: LTEA_HepaRG_TP53: Life Technologies and Expression Analysis (LTEA) Assay for Tumor Protein P53 (TP53) using HepaRG (AID 2283537); details: mRNA level, 48 h; actives raise or lower the signal
Method in brief: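 Gain or loss of TP53 mRNA signal is scored relative to 0.5% DMSO after 48 h chemical treatment of HepaRG liver cells, tested in duplicate at eight half-log concentrations up to 100 uM.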

[10] = read-out: UDP glucuronosyltransferase (UGT1A1), UGT1A1 (gene 54658); assay: LTEA_HepaRG_UGT1A1: Life Technologies and Expression Analysis (LTEA) Assay for UDP glucuronosyltransferase (UGT1A1) using HepaRG (AID 2283538); details: mRNA level, 48 h; actives raise or lower the signal
Method in brief: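 HepaRG, 48 h chemical exposure (top 100 uM, half-log 8-pt, 0.5% DMSO vehicle), duplicate wells; qRT-PCR (TaqMan, Fluidigm array) for UGT1A1 mRNA, housekeeping-normalized; bidirectional curve fit vs DMSO baseline.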

[11] = read-out: UDP glucuronosyltransferase (UGT1A6), UGT1A6 (gene 54578); assay: LTEA_HepaRG_UGT1A6: Life Technologies and Expression Analysis (LTEA) Assay for UDP glucuronosyltransferase (UGT1A6) using HepaRG (AID 2283539); details: mRNA level, 48 h; actives raise or lower the signal
Method in brief: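 HepaRG, 48 h post-plating switch to serum-free induction medium; chemical 48 h, 100 uM top, half-log x8, duplicate, 0.5% DMSO. Phenobarbital 1mM induction control. UGT1A6 mRNA by TaqMan qRT-PCR; gain/loss fit vs DMSO.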

[12] = read-out: X-box binding protein 1 (XBP1), XBP1 (gene 7494); assay: LTEA_HepaRG_XBP1: Life Technologies and Expression Analysis (LTEA) Assay for X-box binding protein 1 (XBP1) using HepaRG (AID 2283540); details: mRNA level, 48 h; actives raise or lower the signal
Method in brief: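 Transcript levels of XBP1, measured by qRT-PCR and normalised to three housekeeping genes, were fitted bidirectionally relative to 0.5% DMSO controls. Human HepaRG cells received eight-point half-log dilutions from 100 uM for 48 h.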

[13] = LTEA_HepaRG_LDH_cytotoxicity: Cytotoxicity Assessment in the Life Technologies and Expression Analysis (LTEA) Assay (AID 2283563; active = hit-call score of the fitted dose curve at least 0.9, where 1 is the maximum;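 for AC50: LDH activity released into spent culture medium as a marker of cell death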)
Method in brief: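 Cells were thawed and plated for 48 h. Medium was then replaced with serum-free induction medium. Chemicals (8 half-log points, maximum 100 uM, 0.5% DMSO) were added in duplicate for 48 h, after which spent medium was assayed for LDH.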

[14] = ATG_XTT_Cytotoxicity: Cytotoxicity Assessment in the Attagene TRANS-FACTORIAL HepG2 Assay (AID 2283584; active = hit-call score of the fitted dose curve at least 0.9, where 1 is the maximum)
Method in brief: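 Cells: human HepG2, transiently transfected with MRTU reporter constructs. Exposure 24 h. Readout: XTT, cell number. Baseline/neg ctrl DMSO; loss-of-signal scored.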

[15] = biological target: Cellular tumor antigen p53 (Homo sapiens) (UniProt P04637); assay: TOX21_p53_BLA_p3_ratio: Tox21 HCT-116 p53 Agonism Beta-lactamase Assay, Ratio, Phase 3 (AID 2283596; active = hit-call score of the fitted dose curve at least 0.9, where 1 is the maximum)
Method in brief: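 Cells were seeded at 4000/well, rested 5 h at 37C, then dosed with DMSO compound solutions (217-fold dilution) for 16 h. CCF4-AM substrate was loaded for 2 h at room temperature, and the 460/530 nm emission ratio was fitted for gain of signal versus DMSO.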

[16] = read-out: solute carrier (SLCO1B1), SLCO1B1 (gene 10599); assay: LTEA_HepaRG_SLCO1B1: Life Technologies and Expression Analysis (LTEA) Assay for solute carrier (SLCO1B1) using HepaRG (AID 2283530); details: mRNA level, 48 h; actives raise or lower the signal
Method in brief: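 HepaRG, serum-free induction medium, 48 h dosing, 8-pt half-log from 100 uM, 0.5% DMSO vehicle, duplicates. Readout: SLCO1B1 mRNA, qRT-PCR, ACTB/GAPDH/POLR2A normalization; up or down fit vs DMSO.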

[17] = TOX21_p53_BLA_p3_viability: Viability Assessment in the Tox21 HCT-116 p53 Agonism Beta-lactamase Assay, Phase 3 (AID 2283593; active = hit-call score of the fitted dose curve at least 0.9, where 1 is the maximum;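 note: cells exposed to compound for 16 h before reading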)
Method in brief: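 HCT-116 cells (4000/well) rested 5 h at 37C, then got DMSO compounds by pin tool (217-fold dilution) for 16 h at 37C, 5% CO2. After the bla read, CellTiter-Glo was added and luminescence read at 30 min, room temperature.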

[18] = TOX21_p53_BLA_p4_viability: Viability Assessment in the Tox21 HCT-116 p53 Agonism Beta-lactamase Assay, Phase 4 (AID 2283597; active = hit-call score of the fitted dose curve at least 0.9, where 1 is the maximum;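 note: hits lower the luminescence signal meaning cytotoxicity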)
Method in brief: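 Readout: ATP luminescence (CellTiter-Glo), measured 30 min after reagent addition at RT. The reagent followed a 2 h CCF4-AM incubation, and the cells had been exposed to compound for 16 h at 37C.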

Measured: AC50

Chain of Signal transducer and activator of transcription 3 (Homo sapiens) (P40763 whole entry, looked up): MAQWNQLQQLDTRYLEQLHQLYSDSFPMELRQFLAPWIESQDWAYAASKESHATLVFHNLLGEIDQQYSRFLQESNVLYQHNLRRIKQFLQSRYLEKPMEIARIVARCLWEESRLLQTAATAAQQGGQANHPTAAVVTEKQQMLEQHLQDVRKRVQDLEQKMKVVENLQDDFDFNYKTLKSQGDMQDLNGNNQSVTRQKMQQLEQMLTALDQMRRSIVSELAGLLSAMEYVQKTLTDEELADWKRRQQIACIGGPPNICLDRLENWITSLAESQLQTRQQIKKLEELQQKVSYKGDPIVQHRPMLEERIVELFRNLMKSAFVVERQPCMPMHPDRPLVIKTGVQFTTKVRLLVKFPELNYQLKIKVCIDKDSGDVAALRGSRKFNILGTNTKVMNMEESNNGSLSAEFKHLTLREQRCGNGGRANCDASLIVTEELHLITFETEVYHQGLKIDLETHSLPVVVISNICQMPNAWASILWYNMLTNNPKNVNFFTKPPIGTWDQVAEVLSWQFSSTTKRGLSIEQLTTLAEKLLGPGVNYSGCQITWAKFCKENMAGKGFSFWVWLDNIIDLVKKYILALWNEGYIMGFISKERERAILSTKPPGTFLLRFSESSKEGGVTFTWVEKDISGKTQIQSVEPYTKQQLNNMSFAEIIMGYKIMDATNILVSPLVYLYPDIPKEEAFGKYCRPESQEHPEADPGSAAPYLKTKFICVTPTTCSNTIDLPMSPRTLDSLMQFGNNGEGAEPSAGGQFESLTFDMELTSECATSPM
Chain of Nuclear factor erythroid 2-related factor 2 (Homo sapiens) (Q16236 whole entry, looked up): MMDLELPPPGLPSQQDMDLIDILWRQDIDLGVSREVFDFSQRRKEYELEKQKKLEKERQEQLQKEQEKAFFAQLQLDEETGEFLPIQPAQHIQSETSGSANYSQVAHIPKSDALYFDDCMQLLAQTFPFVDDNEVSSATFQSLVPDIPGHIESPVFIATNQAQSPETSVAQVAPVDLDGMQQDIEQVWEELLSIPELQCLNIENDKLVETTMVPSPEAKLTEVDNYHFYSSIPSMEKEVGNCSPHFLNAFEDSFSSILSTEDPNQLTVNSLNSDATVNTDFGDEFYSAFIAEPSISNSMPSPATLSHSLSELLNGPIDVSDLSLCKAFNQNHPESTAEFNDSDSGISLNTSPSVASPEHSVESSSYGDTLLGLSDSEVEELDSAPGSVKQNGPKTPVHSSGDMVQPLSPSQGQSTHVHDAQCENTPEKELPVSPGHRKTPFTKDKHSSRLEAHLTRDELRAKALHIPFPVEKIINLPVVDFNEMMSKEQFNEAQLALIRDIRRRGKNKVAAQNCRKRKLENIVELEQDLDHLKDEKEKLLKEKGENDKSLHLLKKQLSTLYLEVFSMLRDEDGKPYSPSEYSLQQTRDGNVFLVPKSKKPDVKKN
Chain of Cellular tumor antigen p53 (Homo sapiens) (P04637 whole entry, looked up): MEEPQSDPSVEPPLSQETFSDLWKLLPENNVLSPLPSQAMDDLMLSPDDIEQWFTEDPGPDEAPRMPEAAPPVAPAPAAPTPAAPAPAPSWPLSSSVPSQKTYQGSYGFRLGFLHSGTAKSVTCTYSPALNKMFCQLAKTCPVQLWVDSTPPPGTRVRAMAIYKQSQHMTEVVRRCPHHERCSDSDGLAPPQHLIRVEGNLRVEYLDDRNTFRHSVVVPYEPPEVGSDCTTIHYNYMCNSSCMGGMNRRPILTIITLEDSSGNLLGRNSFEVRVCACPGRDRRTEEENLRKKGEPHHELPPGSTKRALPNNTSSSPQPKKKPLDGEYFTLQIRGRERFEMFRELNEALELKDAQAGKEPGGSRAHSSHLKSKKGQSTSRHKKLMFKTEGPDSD

O=C(c1ccc(O)cc1O)c1ccc(O)cc1O
active: [15] 73.8 µM and 73.3 µM
inactive: [1] | [2] | [3] | [4] | [5] | [6] | TIMP1, TIMP1 (gene 7076) | [7] | [8] | [9] | [10] | [11] | [12] | [13] | [14]

COCCO
inactive: [1] | [2] | [3] | [4] | [5] | [6] | TIMP1, TIMP1 (gene 7076) | [7] | [8] | [9] | [10] | [11] | [12] | [13] | [14] | [15]

CCCCOC(=O)C(C)Oc1ccc(Oc2ccc(C(F)(F)F)cn2)cc1 (stereo not given)
inactive: [1] | [2] | [3] | [16] | [4] | [5] | [6] | TIMP1, TIMP1 (gene 7076) | [7] | [8] | [9] | [10] | [11] | [12] | [13] | [17] | [15] | [18]

CCOC(=O)c1ccc(O)cc1
inactive: [1] | [2] | [3] | [4] | [5] | [6] | TIMP1, TIMP1 (gene 7076) | [7] | [8] | [9] | [10] | [11] | [12] | [13] | [14] | [17] | [15] | [18]

CCCCCCC(C)OC(=O)COc1nc(F)c(Cl)c(N)c1Cl (stereo not given)
active: [18] 76.9 µM
inactive: [1] | [2] | [3] | [16] | [4] | [5] | [6] | TIMP1, TIMP1 (gene 7076) | [7] | [8] | [9] | [10] | [11] | [12] | [13] | [15]

CC1(C)C(C=C(Cl)Cl)C1C(=O)OCc1cccc(Oc2ccccc2)c1 (stereo not given)
inactive: [1] | [2] | [3] | [4] | [5] | [6] | TIMP1, TIMP1 (gene 7076) | [7] | [8] | [9] | [11] | [12] | [13] | [14] | [17] | [15] | [18]
active: [10] 14.6 µM

S=C(S)NCCNC(=S)S.[Mn+2].[S-]C([S-])=NCCN=C([S-])[S-].[Zn+2]
inactive: [1] | [6] | TIMP1, TIMP1 (gene 7076) | [7] | [14]
active: [1] 255 nM and 539 nM | [2] 601 nM and 552 nM and 792 nM | [3] 809 nM and 549 nM and 297 nM | [4] 1.2 µM and 1.29 µM and 1.56 µM | [5] 4.16 µM and 3.27 µM and 4.59 µM | TIMP1, TIMP1 (gene 7076) 6.38 µM | [7] 1.21 µM and 2.33 µM | [8] 699 nM and 352 nM and 513 nM | [10] 1.25 µM and 1.46 µM and 1.2 µM | [11] 2.12 µM and 1.74 µM | [12] 908 nM and 953 nM | [13] 1.58 µM and 1.57 µM and 1.84 µM
